# Out of some 52,000 compounds screened, about 1,700 (3.3%) were called active. The full list was thinned out, with actives kept by preference. Values without a mark were called inactive. Cut-off read from the data, not from the text of the source: active = survival mostly below about 52% (no sharp cut-off); inactive = mostly above about 56%.
# System: Wild type
# Assay: growth inhibition of S. aureus wild type versus tarO mutant, primary screen, teichoic acid synthesis inhibitors, RN4220, OD600 (AID 463173)
# Settings: S. aureus RN4220 wild type/DeltatarO growth, OD600, 18 h, stronger effect = lower value, screened at 18.75 µg/mL (by protocol)
row,Structure (SMILES),survival
1,CCOc1ccc(-n2c(=O)c3c(C)c(C(=O)N(C)C)sc3n(CC(=O)Nc3c(C)cc(C)cc3C)c2=O)cc1,68%
2,Cc1cc(C)cc(NC(=O)c2ccc3c(c2)nnn3C2CCCC2)c1,121%
3,CCCCOc1ccc(Cn2c(=O)oc3ccc(C)cc32)cc1OC,49%
4,Cc1ccc(C)c(NC(=O)c2nc(S(=O)(=O)Cc3ccc(F)cc3)ncc2Cl)c1,109%
5,Cc1ccc(CNC(=O)Nc2cc(C(=O)NCc3cccc(F)c3)ccc2N2CCCC2)cc1,128%
6,Cc1cc(C)cc(NCc2nnc3n2CCCCC3)c1,85%
7,CCN(CC)C(=O)c1sc(NC(C)=O)c(C(=O)OC)c1C,108%
8,CCCCN(C)C(=O)C1CCC(Cn2c(=O)[nH]c3ccsc3c2=O)CC1 (centres undefined),-2% (active)
9,Cc1cccc(NC(=O)C(=O)NCCc2csc(-c3ccc(F)cc3)n2)c1C,75%
10,COc1ccc(-c2cc3nc(C)c(CCC(=O)N4CCN(c5ccc(F)cc5)CC4)c(C)n3n2)c(OC)c1,85%
11,Cc1ccc(-c2n[nH]c3c2C(c2cccc(O)c2)N(c2ccc(C(=O)O)cc2)C3=O)cc1 (centres undefined),98%
12,Cn1ncc(Cl)c1C(=O)O,95%
13,O=C(NCc1ccccc1Cl)C1CCN(S(=O)(=O)c2ccc3c(c2)CCCN3C(=O)C2CCC2)CC1,80%
14,Cc1ccc(NC(=O)Cn2cc(C#N)c3ccccc32)cc1,113%
15,CC(C)(C)OC(=O)N1CCC(c2c(C(=O)NCc3ccc(F)cc3)cnn2-c2ccc(F)cc2)CC1,-6% (active)
16,CCOC(=O)c1noc2ncnc(NCc3ccccc3OC)c12,72%
17,Cc1ccc(CNC(=O)C2CCCN(Cc3nc(-c4cccc(C)c4)oc3C)C2)cc1 (centres undefined),4% (active)
18,O=C(Nc1cc(C(F)(F)F)ccc1Cl)c1cc(S(=O)(=O)NCc2ccccc2)ccc1F,14% (active)
19,CCOC(=O)c1c(C)[nH]c(C)c1S(=O)(=O)N(C)CC(=O)Nc1cccc(C(F)(F)F)c1,69%
20,Cc1cccc(-n2cnc3cc(C(=O)NCc4ccccc4Cl)ccc32)c1,68%
21,NS(=O)(=O)c1ccc(CCNC(=O)CCn2c(=O)c3cccn3c3cccnc32)cc1,92%
22,Cc1ccccc1OCCn1c(CCNC(=O)C2CCCCC2)nc2ccccc21,90%

row,Structure (SMILES),survival
1,CCc1cccc(NCc2ccccc2-c2nnc(-c3ccccc3Cl)o2)c1,81%
2,CCOC(=O)c1c(C)oc2nc(C)nc(Nc3ccc(CC)cc3)c12,115%
3,N#Cc1cc2cc3c(cc2nc1N1CCCN(C(=O)c2ccccc2)CC1)OCO3,103%
4,COc1ccccc1NC(=O)Cn1nnc(C(=O)Nc2ccccc2Br)c1N,85%
5,CC(C)(C)OC(=O)N1CCC(c2c(C(=O)N3CCN(c4ncccn4)CC3)cnn2-c2ccccc2)CC1,87%
6,CC(C)c1ccc2occ(CC(=O)Nc3ccccc3Cl)c2c1,81%
7,CCOc1ccc(CNCCSc2nnnn2C)cc1OC,72%
8,COc1ccc(CC(=O)Nc2sc3c(c2C(=O)Nc2ccc(C)cc2)CCCCC3)cc1,136%
9,COCCCNC(=O)CSc1nc2c(sc3ccccc32)c(=O)n1CCc1ccc(OC)c(OC)c1,-6% (active)
10,CC1CCN(CCCNC(=O)c2cc(Sc3ccc(F)cc3)nc3ccccc23)CC1,74%
11,Cc1cc(C)c(C#N)c(NC2CCCCC2)n1,92%
12,O=C(Nc1ccc(F)cc1F)C(Cc1ccccc1)N1Cc2ccccc2C1=O (centres undefined),-6% (active)
13,Cc1ccc(Nc2nc3ccccc3nc2-n2nc(C)cc2C)c(Cl)c1,88%
14,O=C(Nc1ccc(F)cc1F)c1cccc2c1C(=O)N(C1CCCCC1)C2,94%
15,COc1cc(NC(=O)CC(C)S(=O)(=O)c2ccc3c(c2)CCN3C(C)=O)cc(OC)c1OC (centres undefined),76%
16,COc1ccc(-c2cn3cccnc3n2)cc1NC(=O)c1ccccc1C(F)(F)F,69%
17,Cc1ccc(S(=O)(=O)C(=O)Nc2cccc3nsnc23)cc1,93%
18,COc1ccc(CNC(=O)c2cccc(N3CCCS3(=O)=O)c2)cc1OC,63%
19,COc1ccccc1CNC(=O)CCNS(=O)(=O)c1ccc2c(c1)oc(=O)n2C,83%
20,O=C(Nc1ccc(C(=O)N2CCN(c3ccc(Cl)cc3)CC2)cc1)c1nsc2ccccc12,81%
21,COc1ccc(Cn2c(CNS(=O)(=O)c3ccc(Cl)s3)nc3cccnc32)cc1,78%
22,Cc1ccc(Nc2nc(Nc3ccc(C)c(C)c3)nc(N3CCOCC3)n2)cc1C,73%

row,Structure (SMILES),survival
1,CCCCn1cnc2cc(NC(=O)c3cc(OC)c(OC)c(OC)c3)ccc21,79%
2,CCn1cc(C(=O)N2CCN(c3cc(C)ccc3C)CC2)c(=O)c2cc(S(=O)(=O)N3CCOCC3)ccc21,81%
3,CCCSc1nc2sc3c(c2c(=O)n1-c1ccc(C)cc1)CCCC3,5% (active)
4,CCOc1ccc(-n2c(=O)c3c(C)c(C)sc3n(CC(=O)C(C)(C)C)c2=O)cc1,125%
5,CCN(CCCNC(=O)CN1N=C(c2ccc(C)cc2)CCC1=O)c1ccccc1,-2% (active)
6,CCOc1ccc(CNC(=O)CS(=O)(=O)c2cccc3nsnc23)cc1,126%
7,O=S(=O)(Nc1ccc(Br)cc1F)c1ccc2nc(-c3ccccc3)[nH]c2c1,71%
8,CCCCC(=O)OCc1cc(=O)n2nc(C3CC3)sc2n1,135%
9,Cc1nn(-c2nc(-c3ccccc3)cc(C(F)(F)F)n2)c(C)c1Cl,-3% (active)
10,O=S(=O)(c1ccc(Br)cc1)c1nnn2c1nc(NCc1ccc3c(c1)OCO3)c1sccc12,90%
11,O=C(Nc1ccccc1F)c1oc2ccccc2c1NC(=O)c1c(F)cccc1F,53%
12,CCOC(=O)c1cnn(Cc2ccccc2)c1N,104%
13,COc1cccc(CC(=O)Nc2ccc(-c3nc4ccccc4s3)cc2)c1,-3% (active)
14,CCSc1nc2sc3c(c2c(=O)n1-c1ccc(C)cc1)CCCC3,0% (active)
15,Cc1ccccc1Cn1cc(CCC(=O)NC(C)c2ccccc2)c2ccccc21 (centres undefined),84%
16,CCCCn1cc2c(c1-c1ccc(Cl)cc1)c(=O)n(C)c(=O)n2C,83%
17,Cc1ccc(NC(=O)N2CC3CCCN3c3ccccc32)cc1Cl (centres undefined),83%
18,Cc1ccc(C(=O)N2CC3(C)CC2CC(C)(C)C3)cc1 (centres undefined),110%
19,CCCC(=O)n1nc(-c2cccnc2)nc1NCc1ccc(OC)cc1,86%
20,Cc1ccc(NC(=O)c2cc(S(=O)(=O)NC3CCCCC3)ccc2F)cc1Cl,-6% (active)
